In the library only some 2.3% were active in any assay of this set; here they are far more common.
AmpC no deterg – blocks E. coli AmpC beta-lactamase in detergent-free assay; P00811; AmpC nitrocefin hydrolysis, absorbance 480 nm, 0.0001% Triton; Potency, µM (top dose mostly 57.1 µM), without a hit: at the top dose activity change, negative = inhibition, usual class: inhibitors; hit rate 0.52% among 330,000;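 note: plate controls were no compound for no effect and no enzyme for full effect; nearly all actives have a fitted effect of over 20% in size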
Target sequence (P00811 whole entry, looked up): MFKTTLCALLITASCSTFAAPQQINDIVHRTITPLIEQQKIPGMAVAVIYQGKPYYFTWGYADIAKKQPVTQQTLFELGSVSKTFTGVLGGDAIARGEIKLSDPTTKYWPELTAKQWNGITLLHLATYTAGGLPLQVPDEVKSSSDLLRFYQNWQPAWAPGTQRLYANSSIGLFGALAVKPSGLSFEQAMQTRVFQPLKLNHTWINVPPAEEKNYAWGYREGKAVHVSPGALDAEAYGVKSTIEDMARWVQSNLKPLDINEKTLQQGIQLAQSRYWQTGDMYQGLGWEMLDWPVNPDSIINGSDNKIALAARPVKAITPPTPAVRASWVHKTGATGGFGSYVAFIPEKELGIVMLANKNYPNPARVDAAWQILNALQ
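AmpC (5.3 nM in the dispensed reagent) in 20 mM phosphate pH 7.0 with 0.01% (detergent screen) or 0.0001% Triton X-100 was preincubated with compounds for 15 min at room temperature. Nitrocefin was then added from an 800 uM solution, and hydrolysis was followed at 480 nm.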
Lassa entry inh – inhibitors of Lassa virus binding or cell entry. Lassa virus pseudotype entry inhibition, cell reporter. Potency, µM (series often up to 37.9 µM), inactives show at the top dose activity change, negative = inhibition, hits mostly inhibitors. hit rate 1.2% among 300,000; calls by dose curve; tested in HEK293 cells; note: nearly all actives have a fitted effect of over 50% in size
MARV entry inh – inhibitors of Marburg virus binding or cell entry; AID 540276; hit rate 1.8% among 300,000; Marburg virus pseudotyped entry inhibition, cell reporter; Potency, µM (doses to about 37.8 µM), without a hit: at the highest dose activity change, negative = inhibition, actives largely listed as inhibitors; calls by dose curve; tested in HEK293 cells
AMA1-RON2 inh – disrupts binding of P. falciparum AMA1 to RON2. AlphaScreen AMA1-biotinylated RON2 peptide binding. Potency, µM (highest dose often 58.2 µM), without a hit: at the top dose activity change, negative = inhibition, actives largely listed as inhibitors. hit rate 0.2% among 360,000;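 note: 0% = vehicle wells and -100% = peptide control; nearly all actives have a fitted effect of over 45% in size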
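AMA1 (3D7) with his tag at 25 nM final met compounds first, then biotinylated RON2 peptide at 25 nM; detection used donor plus acceptor beads, 10 µg/mL apiece, read by AlphaScreen after 30 min at room temperature.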
AmpC detergent – blocks E. coli AmpC beta-lactamase in detergent assay; P00811; AmpC hydrolysis of nitrocefin, absorbance 480 nm, 0.01% Triton; Potency, µM (titrated, usually from 114 µM), inactives show at the top dose activity change, negative = inhibition, usual class: inhibitors; hit rate 0.041% among 370,000; AID 485294;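 note: 0% = no-compound wells and -100% = no-enzyme wells; nearly all actives have a fitted effect of over 25% in size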
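AmpC (5.3 nM in the dispensed reagent) in 20 mM phosphate pH 7.0 with 0.01% (detergent screen) or 0.0001% Triton X-100 was preincubated with compounds for 15 min at room temperature. Nitrocefin was then added from an 800 uM solution, and hydrolysis was followed at 480 nm.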
The depositor's hits bear a star; ? = inconclusive; . = no result given; [ ] = remark or other dose. Unless noted, calls come from the whole dose curve; as a rule, active = well fitted curve in the direction sought with a large enough effect; inconclusive = small, poorly fitted or top-dose-only effect, or another doubt; inactive = no such curve, though single readings can be large; an effect the other way counts as inactive or inconclusive. Unless noted, % is set by controls: 0 for no effect and ±100 for the full control effect; potency is the fitted concentration of half-maximal effect.

SMILES	AmpC no deterg	Lassa entry inh	MARV entry inh	AMA1-RON2 inh	AmpC detergent
COc1ccc(C(=O)N/N=C(\c2ccccc2)c2ccccn2)cc1	-33.4%	?	9.2µM*	26.7%	0.9%
CCOc1ccc(OCC)c(NC(=O)CCc2c(C)nc3c(c2C)c(=O)n(C)c(=O)n3C)c1	.	10.8%[46.1 µM]	-10.2%[46.1 µM]	.	2.5%
CCOc1cccc(C2c3[nH]c4ccccc4c3CCN2C(=O)CCc2ccccc2)c1 (stereo not given)	.	?	.	.	26.8%
Cc1nn(-c2ccc(F)cc2)c(Cl)c1/C=N/NC(=O)c1cccs1	28.2µM*	-17.5%	27.8%	-10.4%	-1.1%
Cc1ccc(NC(=O)CN2CCN(Cc3ccccc3)CC2)c(Br)c1	184.6%	.	.	20µM*	7.6%
O=C(CSc1nc2scc(-c3ccco3)c2c(=O)n1-c1ccccc1)N1CCOCC1	-6.8%	4.11µM*	?	-13.8%	0.4%
COc1ccccc1N/C(N)=N/c1nc(CSc2ccc(C)cc2)cc(=O)[nH]1	14.1µM*	-24.9%	?	36.1%	?
CN(N=O)c1cc(O)ccc1O	.	16.4µM*	?	.	.
Cc1c(C)c2c(c(C)c1O)CC[C@@](C)(CCC[C@H](C)CCC[C@H](C)CCCC(C)C)O2	.	.	.	-1.2%	.
COc1ccc(Nc2nc(N3CCCCC3)nc(N3CCCCC3)n2)c(OC)c1	4.2%	-2.9%	-6.8%	-7.4%	-14.0%
O=c1cc(C(Cl)(Cl)Cl)oc2c1ccc1ccccc12	-23.1%	?	2.06µM*	-13.3%	?
COc1cccc(NC(=O)CSc2nccn2C2CCCC2)c1	.	10.9%[46.1 µM]	.	.	-5.9%
CC(Sc1nc(=O)cc(N)n1CCc1ccccc1)C(=O)Nc1ccccc1C#N (stereo not given)	.	17.3%[46.1 µM]	9.9%[46.1 µM]	.	0.5%
Cc1ccc2nc(CN3CCN(S(=O)(=O)c4ccc(F)cc4)CC3)oc2c1	.	-19.0%[46.1 µM]	.	.	13.2%
CCCC[C@]12Cc3cc(C#N)ccc3[C@H](O1)c1c(cc(C)n(Cc3ccccc3)c1=O)O2	.	.	-22.7%[14.2 µM]	.	.
COc1ccc(OC)c(CCNC(=O)c2ccc3c(c2)N(Cc2ccc(F)cc2)CCS3)c1	-17.2%	.	.	-12.3%	-11.1%
Cc1cc(Cl)c(OCCOCCN2CCCC(C)C2)c(Br)c1 (stereo not given)	38.0%	12.6µM*	?	?	6.0%
COc1ccc(CCC(=O)Nc2cccc(S(=O)(=O)N3CCCCCC3)c2)cc1OC	-2.8%	.	.	-2.3%	0.6%
CC(=O)Nc1ccc(Nc2nc(-c3sc(NC(C)=O)nc3C)cs2)cc1	1.78µM*	?	3.16µM*	-6.2%	-5.4%
COC(=O)[C@@H]1Cc2c([nH]c3ccccc23)C(C)(C)N1C(=O)CCl	-4.0%	7.94µM*	7.08µM*	-5.8%	-4.7%
Cc1ccc(CN2CCN(C3CCN(S(=O)(=O)N(C)C)CC3)C(=O)C2=O)cc1	.	19.4%[46.1 µM]	.	.	-9.7%
COc1ccc(CCN2C(=O)CSC2=Nc2ccc(C(C)C)cc2)cc1OC	84.5%	1.41µM*	?	?	-5.7%
O=C1NCCN2CCC[C@H]12	.	.	19.2%	.	.
COCCOCCOCCC(=O)N[C@@H]1C[C@@H]2CC[C@@]1(C)C2(C)C	.	.	-1.3%	.	.
Cc1ccc(C)c(Cn2c3ccccc3c3cnn(CC(=O)NC(C)CCc4ccccc4)c(=O)c32)c1 (stereo not given)	.	1.0%[46.1 µM]	10.0%[46.1 µM]	.	17.6%
SMILES	AmpC no deterg	Lassa entry inh	MARV entry inh	AMA1-RON2 inh	AmpC detergent
CCc1ccc(N(C(=O)c2ccco2)C(C(=O)NC2CCCC2)c2cccnc2)cc1 (stereo not given)	21.8%	1µM*	?	6.0%	?
COc1cccc(C2=CC(c3ccccc3F)n3ncc(C(=O)Nc4ccc(C)cc4)c3N2)c1 (stereo not given)	.	-28.4%[46.1 µM]	.	.	-3.0%
CC1CCCN(CCOc2ccc(Br)cc2)C1 (stereo not given)	-25.9%	-17.9%	?	-12.6%	-11.3%
CC(C)(C)NC[C@H](O)c1ccccc1Cl	.	.	15.5%	.	.
CCCn1nc([N+](=O)[O-])c(C(C#N)c2nc3ccccc3s2)c(Cl)c1=O (stereo not given)	14.1µM*	-15.7%	?	?	-11.1%
COc1ccccc1C(=O)Nc1nc(-c2ccc(S(=O)(=O)N3CCOCC3)cc2)cs1	77.0%	3.66µM*	7.3µM*	-22.1%	-3.2%
CCC(=O)Nc1cccc(NC(=O)c2ccc3c(c2)OCO3)c1	0.141µM*	20.3%	27.6%	-5.8%	1.9%
COc1ccccc1NC(=O)c1sc(-c2ccc(Cl)cc2)cc1N	.	27.8%[46.1 µM]	9.3%[46.1 µM]	.	12.1%
O=C(N/N=C(\c1ccccc1)c1ccccn1)c1ccccc1Cl	-17.6%	?	?	59.9%	-3.3%
CCN(CC)S(=O)(=O)c1cccc(C(=O)N/N=C/c2cccc(O)c2O)c1	-51.8%	13µM*	?	44.0%	-4.8%
COc1ccc(S(=O)(=O)c2c(C(=O)c3ccc(C)c(C)c3)cnc3ccc(C)cc23)cc1	.	.	?	.	0.6%
COc1ccc(-c2noc(-c3ccc(N4CCN(c5ccccc5OC)CC4)c([N+](=O)[O-])c3)n2)cc1	.	14.5%[46.1 µM]	-19.2%[46.1 µM]	.	1.2%
O=C(NCCSc1ccccc1)c1ccc(Br)cc1	12.1%[2.29 µM]	12.6µM*	?	31.8%	-6.8%
CCOC(=O)C(NC(C)=O)C(O)c1ccc([N+](=O)[O-])cc1 (stereo not given)	-4.9%	-1.1%[46.1 µM]	1.2%[46.1 µM]	-3.4%	-7.4%
CCc1cccc(C)c1NC(=O)Cn1ccn(-c2cccc(OC)c2)c(=O)c1=O	.	0.4%[46.1 µM]	.	.	21.2%
CCCN(C(=O)CSCC(=O)Nc1cccc(C)c1)c1c(N)n(Cc2ccccc2)c(=O)[nH]c1=O	33.5%	12.5%	-16.1%	4.9%	-0.8%
CN(C)c1ccc(C(=O)c2ccc(O)cc2O)cc1	-29.5%	-18.1%	9.9%	?	-2.9%
Cc1cnc(NC(=O)c2cc3ccccc3o2)s1	-21.8%	-29.8%[46.1 µM]	12.6µM*	59.1%	1.0%
COc1ccc([C@H](CC(=O)N2CCOCC2)C(C)C)cc1	.	.	-0.8%	.	.
COC(=O)c1ccccc1NC(=O)Cn1nc(C)c2nn(-c3ccc(Cl)cc3)c(C)c2c1=O	.	-6.4%[46.1 µM]	.	.	4.7%
COC(=O)C1Cc2c([nH]c3ccccc23)C2CCC(=O)N12 (stereo not given)	.	.	.	-5.5%	.
COc1ccc(OC)c(NC2c3ccccc3C(=O)N2Cc2ccc3c(c2)OCO3)c1 (stereo not given)	-8.1%	.	-0.4%	15.8µM*	?
COc1cc2c(cc1OC)C(C)N(C(=O)c1cc3c(C)cc(C)cc3[nH]1)CC2 (stereo not given)	124.9%	?	3.16µM*	-11.3%	-8.4%
O=C(Nc1ccc(NC(=O)c2cccs2)cc1)c1cccs1	-25.1%	22.4%[46.1 µM]	?	-0.3%	8.6%
Nc1nc(C2CC2)c(Sc2sc(N)nc2C2CC2)s1	-24.2%	2.51µM*	?	-0.1%	-8.1%
O=C(CC1CCCC1)Nc1ccc(Cl)c(S(=O)(=O)N2CCOCC2)c1	-12.9%	2.82µM*	?	6.9%	.
O=C(Nc1cccc(Cl)c1)c1ccc(NCCCN2CCOCC2)c([N+](=O)[O-])c1	181.0%	?	10µM*	-0.9%	?
